The list is not random: actives were taken first. Their share in the collection is about 1.2%.
GSH fluor = compound fluoresces at 488/530 nm on GSH beads. GSH beads flow cytometry, compound fluorescence 488/530 nm; stronger effect = higher value. fluorescence (KMESF) at 10 µM. 190,000 compounds, 0.25% hits. AID 1776; in the data active = fluorescence above about 89;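 also: glutathione beads carrying GST-tagged Bcl family fusion proteins plus one bare bead set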
RGS4-Gao reg = modulates binding of RGS4 to human Galphao. AID 1415. Multiplexed bead flow cytometry; actives lie on both sides. 220,000 compounds, 0.33% hits. P09471. binding response (% of control), % at 10 µM; in the data active = binding response below about 49% or above about 150%; inactive = in between;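 also: fluorescent Galphao activated with aluminum fluoride binding bead-coupled RGS4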
Target sequence (P09471 whole entry, looked up): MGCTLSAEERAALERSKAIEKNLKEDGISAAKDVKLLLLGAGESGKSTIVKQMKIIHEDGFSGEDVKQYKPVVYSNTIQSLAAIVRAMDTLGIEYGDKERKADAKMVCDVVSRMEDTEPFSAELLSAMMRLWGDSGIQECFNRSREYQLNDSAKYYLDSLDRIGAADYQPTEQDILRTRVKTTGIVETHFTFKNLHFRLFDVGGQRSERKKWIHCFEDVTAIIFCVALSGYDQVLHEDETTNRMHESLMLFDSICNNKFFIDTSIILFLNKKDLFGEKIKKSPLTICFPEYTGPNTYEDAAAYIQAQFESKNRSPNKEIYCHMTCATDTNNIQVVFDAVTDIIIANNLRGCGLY
RGS16-Gao HTS = modulates binding between human RGS16 and Galphao; O15492+P09471; bead-based flow cytometry RGS16-Galphao binding, fluorescence; actives lie on both sides; binding response (% of control), % at 10 µM; 220,000 compounds, 0.38% hits;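 also: Galphao activated by GDP with aluminum fluoride before binding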
RGS8-Gao = regulators of human RGS8-Galphao interaction | multiplexed bead flow cytometry, RGS8-Galphao binding; actives lie on both sides | response (percent of control binding), % at 10 µM | 220,000 compounds, 0.34% hits | P09471; in the data active = response below about 60% or above about 140%; inactive = in between;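 also: Galphao activated as the GDP aluminium fluoride complex binding bead-coupled RGS8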
RGS7-Gao = modulates binding of RGS7 to human Galphao; AID 1439; Multiplexed bead flow cytometry; actives lie on both sides; binding response (% of control), % at 10 µM; P09471; 220,000 compounds, 0.35% hits; in the data active = binding response below about 49% or above about 150%; inconclusive = no clear call, values can overlap the other calls; inactive = in between;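 also: fluorescent Galphao held in activated GDP-AlF4 state binding bead-coupled RGS7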
Avidin bead fluor = avidin bead compound fluorescence profile; Avidin beads, compound fluorescence 488/530 nm, flow cytometry; stronger effect = higher value; fluorescence (KMESF) at 10 µM; 220,000 compounds, 0.38% hits; AID 1775; in the data active = fluorescence above about 47
RGS-Gao = RGS4-Galphao interaction regulator (human). RGS4–Galpha-o binding response, % at 10 µM. multiplexed bead flow cytometry, RGS–Galpha-o binding. 1,600 compounds, 99% hits. shares compounds with RGS16-Gao HTS;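 also: fluorescently labeled Galpha-o bound to GDP with aluminium fluoride binding biotinylated RGS beads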
Biotin-avidin = counter-screen: compounds disrupting biotin binding to avidin beads; AID 1783; shares compounds with RGS16-Gao HTS; 1,700 tested, under 10 active; inhibition, % at 10 µM; streptavidin beads, fluorescein-biotin binding, flow cytometry;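 active = inhibition above 50%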;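 also: median green fluorescence of gated singlet beads compared with DMSO control wells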
RGS8-Gao confirm = confirmation of regulators of human RGS8-Galphao interaction. 1,700 compounds, 3% hits. binding response (% of control), % at 10 µM. shares compounds with RGS16-Gao HTS. bead-based flow cytometry RGS8-Galphao binding, fluorescence; actives lie on both sides. AID 1836; in the data active = binding response below about 72% or above about 130%; inactive = in between;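 also: Galphao activated as GDP AlF4 complex before binding bead RGS8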
RGS7-Gao confirm = RGS7-Galphao interaction regulation, single point confirmation. 1,700 compounds, 7.8% hits. AID 1837. response (percent of control binding), % at 10 µM. bead-based flow cytometry RGS7-Galphao binding; actives lie on both sides. shares compounds with RGS16-Gao HTS; in the data active = response below about 75% or above about 130%; inactive = in between;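 also: fluorescent Galphao activated with GDP and aluminum fluoride binding bead-coupled RGS7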
RGS16-Gao conf = RGS16-Galphao interaction regulation, single point confirmation | 1,700 compounds, 4% hits | shares compounds with RGS16-Gao HTS | response (% of control binding), % at 10 µM | AID 1838 | bead-based flow cytometry, RGS16-Galphao binding; actives lie on both sides; in the data active = response below about 74% or above about 130%; inactive = in between;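 also: Galphao activated as the GDP aluminium fluoride complex binding bead-coupled RGS16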
RGS4-Gao confirm = RGS4-Galphao interaction regulation, single point confirmation | shares compounds with RGS16-Gao HTS | RGS4-Galphao binding, multiplexed bead flow cytometry; actives lie on both sides | binding response (% of control), % at 10 µM | 1,700 compounds, 4% hits | AID 1840; in the data active = binding response below about 74% or above about 130%; inactive = in between
RGS19-Gao conf = confirmation of regulators of human RGS19-Galphao interaction. shares compounds with RGS16-Gao HTS. bead-based flow cytometry RGS19-Galphao binding; actives lie on both sides. response (percent of control binding), % at 10 µM. 1,700 compounds, 5% hits. AID 1841; in the data active = response below about 50% or above about 160%; inactive = in between
Target sequence (P09471 whole entry, looked up): as above
Target sequence (P49795 whole entry, looked up): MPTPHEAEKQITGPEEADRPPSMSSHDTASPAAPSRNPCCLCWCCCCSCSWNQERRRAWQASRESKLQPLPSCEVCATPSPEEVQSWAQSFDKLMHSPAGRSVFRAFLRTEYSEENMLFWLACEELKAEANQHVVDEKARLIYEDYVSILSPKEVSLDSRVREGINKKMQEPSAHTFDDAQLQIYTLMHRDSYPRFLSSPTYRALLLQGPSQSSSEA
Each line names hits and unclear results; the compound was inactive in the other large screens (follow-up assays come after a bar, where shown); [ ] = dose if it differs, or a comment. Unless noted, no rule for the calls is given here.

CC(C)OC(=O)CSc1nc(Cc2cccs2)nc2ccccc12	none
COc1cc(OC)cc(C(=O)N[C@@H](CCSC)c2nc3ccccc3[nH]2)c1	none
CC(=O)O/N=C1\C(=O)N(Cc2ccc(C)cc2)c2ccccc21	RGS8-Gao 58 | RGS-Gao 76
CC(C)=C(NC(=O)c1ccccc1)C(=O)Nc1ccc(C(=O)O)cc1	RGS7-Gao inconclusive (no result: GSH fluor)
C=CCn1c(COc2ccccc2)nnc1SCC(=O)Nc1ccc(S(N)(=O)=O)cc1	none
COc1cc(NC(=S)NC(=O)c2ccc(C(C)(C)C)cc2)ccc1NC(=O)c1cccs1	none
O=C(/C=C/c1cccnc1)c1ccc(NC(=O)c2cccc(Br)c2)cc1	none
COc1cc2c3nnc(-c4ccc(F)cc4)c-3cn(Cc3cccc(F)c3)c2cc1OC	GSH fluor 90
O=C1c2ccccc2NC(c2cccc(F)c2)N1Cc1ccco1 (stereo unspecified)	RGS4-Gao reg 42.8, RGS8-Gao 51.0, RGS7-Gao 31.3 | Biotin-avidin inactive | RGS8-Gao confirm inactive | RGS7-Gao confirm inactive | RGS16-Gao conf inactive | RGS4-Gao confirm inactive | RGS19-Gao conf inactive
CC(C(=O)c1c[nH]c(C(N)=O)c1)c1ncc(C(F)(F)F)cc1Cl (stereo unspecified)	RGS8-Gao 58 | RGS-Gao 53 | Biotin-avidin inactive | RGS8-Gao confirm inactive | RGS7-Gao confirm inactive | RGS16-Gao conf inactive | RGS4-Gao confirm inactive | RGS19-Gao conf inactive
Cc1ccc(NC(=O)CSc2nc3ccccc3c(=O)n2CCCN2CCCCC2)cc1Cl	RGS8-Gao 149[activator] | RGS-Gao 115 | Biotin-avidin inactive | RGS8-Gao confirm inactive | RGS7-Gao confirm 61 | RGS16-Gao conf inactive | RGS4-Gao confirm 71 | RGS19-Gao conf inactive
CC1=C(C(=O)OCc2ccccc2)C(c2ccsc2)C(C#N)=C(N)O1 (stereo unspecified)	none
CCCCCCN=C(C)c1ccccc1O	RGS7-Gao inconclusive (no result: GSH fluor)
CSCCC(NC(N)=O)C(=O)NCc1cccc(Cl)c1 (stereo unspecified)	none
O=c1c2ccccc2nnn1CSc1nc2ccccc2[nH]1	none
CC(C)(C)c1ccc(-c2noc(C(=O)NN)n2)cc1	RGS16-Gao HTS 14, RGS7-Gao inconclusive (no result: GSH fluor) | RGS-Gao 83 | Biotin-avidin inactive | RGS8-Gao confirm inactive | RGS7-Gao confirm inactive | RGS16-Gao conf inactive | RGS4-Gao confirm inactive | RGS19-Gao conf inactive
O=C(Nc1cccc(O)c1)c1noc2c1CCCCC2	none (no result: RGS4-Gao reg, RGS16-Gao HTS, RGS8-Gao, RGS7-Gao, Avidin bead fluor) | Biotin-avidin inactive | RGS8-Gao confirm inactive | RGS7-Gao confirm inactive | RGS16-Gao conf inactive | RGS4-Gao confirm inactive | RGS19-Gao conf inactive
CCN(CC)C(=O)c1ccc(S(=O)(=O)NCc2cccnc2)cc1	none (no result: RGS4-Gao reg, RGS16-Gao HTS, RGS8-Gao, RGS7-Gao, Avidin bead fluor) | Biotin-avidin inactive | RGS8-Gao confirm inactive | RGS7-Gao confirm inactive | RGS16-Gao conf inactive | RGS4-Gao confirm inactive | RGS19-Gao conf inactive
O=C(N1CCN(Cc2ccccc2)CC1)C12CC3CC(CC(C3)C1)C2	none (no result: RGS4-Gao reg, RGS16-Gao HTS, RGS8-Gao, RGS7-Gao, Avidin bead fluor) | Biotin-avidin inactive | RGS8-Gao confirm inactive | RGS7-Gao confirm inactive | RGS16-Gao conf inactive | RGS4-Gao confirm inactive | RGS19-Gao conf inactive
COc1cc(NC(=S)NC(=O)c2cc(C)cc(C)c2)ccc1NC(=O)c1cccs1	GSH fluor 104
CCOC(=O)c1sc(NC(=O)CSc2nc(C)cc(C)n2)c(C#N)c1C	Avidin bead fluor 49
Cn1ccnc1SCC(=O)Nc1nc2c(F)c(F)c(F)cc2s1	none
Cc1csc2c(N3CCN(C(=O)Nc4ccc(OC(F)(F)F)cc4)CC3)ncnc12	RGS7-Gao inconclusive (no result: GSH fluor)
Cc1onc(-c2ccc(Cl)cc2)c1-c1ccnc(SCC(=O)Nc2cc(Cl)cc(Cl)c2)n1	RGS7-Gao inconclusive (no result: GSH fluor)
CCOC(=O)c1cn(CC2CC2)c2cc(F)c(F)cc2c1=O	Avidin bead fluor 54
CCCCCOC(=O)CSc1n[nH]c(=O)[nH]c1=O	GSH fluor 273
CCOC(=O)COc1nc(-c2ccccc2)cc(-c2ccco2)c1C#N	RGS7-Gao inconclusive (no result: GSH fluor)
CC(=O)Oc1ccc(C2OC(=O)c3ccccc3N2C(C)=O)cc1 (stereo unspecified)	none (no result: RGS4-Gao reg, RGS16-Gao HTS, RGS7-Gao, Avidin bead fluor) | Biotin-avidin inactive | RGS8-Gao confirm inactive | RGS7-Gao confirm inactive | RGS16-Gao conf inactive | RGS4-Gao confirm inactive | RGS19-Gao conf inactive
CC(C)(C)n1ncc2c(=O)n(CC(=O)NCc3ccccc3)cnc21	none
CCOC(=O)N1CCN(Cc2cc(=O)oc3ccc(Cl)cc23)CC1	GSH fluor 267
CN1C(=O)S/C(=C\c2ccc(-n3cncn3)cc2)C1=O	none
O=C(NC1CCCCCCC1)C1CCN(S(=O)(=O)N2CCCC2)CC1	RGS8-Gao 58.5 | RGS-Gao 57.9 | Biotin-avidin inactive | RGS8-Gao confirm inactive | RGS7-Gao confirm inactive | RGS16-Gao conf inactive | RGS4-Gao confirm inactive | RGS19-Gao conf inactive
